# This excerpt belongs to a sample that is enriched for hits.
# HT1080-NT tox: kills 2HG-producing HT-1080-NT fibrosarcoma cells. HT-1080-NT fibrosarcoma viability, CellTiter-Glo ATP luminescence, 48 h. actives 1.6% (n = 360,000). Potency, µM (doses to about 46.1 µM), most hits filed as cytotoxic;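 also: NT is the 2HG producing partner of a matched IDH1 knockdown line; nearly all actives have a fitted effect of over 55% in size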
#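 HT-1080-NT; 750 cells/well; 5% FBS RPMI; 48 h compound, 37 degrees C; CellTiter-Glo luminescence; curve fitting and curve-class assignment.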
# TDP1 cell noCPT: qHTS for Inhibitors of human tyrosyl-DNA phosphodiesterase 1 (TDP1): qHTS in cells in absence of CPT | actives 15% (n = 420,000) | DT40 Tdp1-/- hTDP1 cells, no CPT, ATP luminescence, 48 h | Potency, µM (top dose mostly 46.2 µM), hits mostly inhibitors; also: nearly all actives have a fitted effect of over 55% in size
#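 Seeded 400 DT40-hTDP1 cells/well (vehicle DMSO, no 20 nM CPT); pinned compounds; ≥48 hr at 37 °C; CellTiter-Glo luminescence as viability measure.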
# DT40 TDP1 CPT: growth inhibition of DT40 Tdp1-/-;hTDP1 cells with camptothecin (screen for TDP1 inhibitors); chicken DT40 Tdp1-/-;hTDP1 cells + 20 nM CPT, ATP luminescence, 48 h; Potency, µM (titrated, usually from 46.2 µM), actives largely listed as inhibitors; actives 12% (n = 420,000); AID 686979; also: nearly all actives have a fitted effect of over 55% in size
#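 Chicken DT40 Tdp1-/- cells complemented with human TDP1, 400 cells/well, exposed to compounds plus 20 nM camptothecin for at least 48 h at 37 C; viability read as ATP content by CellTiter-Glo luminescence.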
# 12-LOX inh: inhibitors of human 12S-lipoxygenase ALOX12 | purified 12hLO, xylenol orange hydroperoxide absorbance | actives 1.1% (n = 580,000) | Potency, µM (titrated, usually from 108 µM), hits mostly inhibitors | P18054 | AID 1671190
# Target sequence (P18054 whole entry, looked up): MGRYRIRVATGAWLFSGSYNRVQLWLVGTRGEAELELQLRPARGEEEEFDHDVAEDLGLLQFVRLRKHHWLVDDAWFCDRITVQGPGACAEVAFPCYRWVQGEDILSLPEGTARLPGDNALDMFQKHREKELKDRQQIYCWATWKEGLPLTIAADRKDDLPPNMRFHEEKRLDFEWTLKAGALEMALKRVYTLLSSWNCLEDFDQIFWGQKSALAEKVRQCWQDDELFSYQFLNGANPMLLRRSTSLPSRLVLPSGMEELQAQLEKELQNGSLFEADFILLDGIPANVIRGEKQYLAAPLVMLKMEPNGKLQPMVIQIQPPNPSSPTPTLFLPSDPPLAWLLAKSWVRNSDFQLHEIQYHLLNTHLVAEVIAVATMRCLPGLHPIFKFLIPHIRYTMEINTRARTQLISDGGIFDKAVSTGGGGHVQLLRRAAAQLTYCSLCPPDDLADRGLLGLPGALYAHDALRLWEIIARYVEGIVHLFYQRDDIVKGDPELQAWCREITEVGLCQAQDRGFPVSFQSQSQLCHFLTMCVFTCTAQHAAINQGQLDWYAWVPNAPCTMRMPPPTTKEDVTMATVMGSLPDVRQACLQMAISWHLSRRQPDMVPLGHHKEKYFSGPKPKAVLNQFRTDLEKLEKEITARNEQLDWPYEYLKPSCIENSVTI
#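 Hydroperoxide product was detected by ferrous iron/xylenol orange as the 573 to 405 nm absorbance ratio. Arachidonic acid at 40 uM (final) was turned over for 30 min at room temperature by 150 nM human 12hLO, pH 7.0 Hepes buffer, after 15 min compound preincubation.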
# HT1080 IDH1KD tx: kills HT-1080 cells with IDH1 knockdown; HT-1080 IDH1 knockdown viability, ATP luminescence, 48 h; Potency, µM (titrated, usually from 46.1 µM), usual class: cytotoxic; actives 2% (n = 360,000); AID 686971
#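 Cytotoxicity counter-line: IDH1KD HT-1080, 48 h, CellTiter-Glo. Curves classed by r2, magnitude and activity.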
# IL1B secr inh: inhibitors of inflammasome signaling (IL-1 beta secretion). actives 4.7% (n = 360,000). activity change, % at 57.5 µM. THP-1 LPS/ATP IL-1B secretion, AlphaLISA, 16 h; active compounds read low; in the data active = activity change below about -50%; inconclusive = mostly about -30% to -49%
#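 THP-1 cells pretreated 1 hr with compounds (up to 57.5 uM final), then stimulated with LPS (250 ng/mL final) plus ATP (1.25 mM final); secreted IL-1B measured by AlphaLISA after 16 hr, decreased signal indicating inhibition.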
# Numbers stand for hits; . = inactive; ? = inconclusive; / = no result given; [ ] = dose if it differs, or a comment. Unless noted, calls follow the shape of the dose curve; as a rule, active = well fitted curve in the direction sought with a large enough effect; inconclusive = small, poorly fitted or top-dose-only effect, or another doubt; inactive = no such curve, though single readings can be large; an effect the other way counts as inactive or inconclusive.
SMILES,HT1080-NT tox,TDP1 cell noCPT,DT40 TDP1 CPT,12-LOX inh,HT1080 IDH1KD tx,IL1B secr inh
CCOC(=O)C[C@H]1c2cc(F)ccc2S(=O)(=O)N1Cc1ccc(OC)cc1,.,?,?,.,.,.
O=[N+]([O-])c1ccc2nc(CO)[nH]c2c1,/,0.501µM,?,/,/,/
O=C(c1ccncc1)N1CCC2(COc3ncccc3S(=O)(=O)N2)C1 (stereo unspecified),/,/,/,.[6.33 µM],/,/
COc1ccc(C(=O)Nc2ccccc2-c2nc3ccccc3s2)c(OC)c1,/,16µM,18µM,.,/,/
CCOc1ccccc1Nc1cc(-c2ccccc2)nc(C)n1,/,?,?,.,/,/
CCOC(=O)c1nc2ccc(C)cc2c2c1C1CC(c3c(Cl)cccc31)N2C(=O)OCc1ccccc1 (stereo unspecified),.,18.4µM,14.6µM,?,.,.
CCc1ccccc1N(CC(=O)N1CCCC1)S(C)(=O)=O,.,.,.,.,.,.
COc1cc(-c2nc(Cn3nnc(C(=O)Nc4ccccc4)c3C)c(C)o2)cc(OC)c1OC,/,25.9µM,?,.,/,/
COc1ccc(C(=O)N/N=C/C(Br)=C/c2ccccc2)cc1,.,15µM,13µM,.,.,-58
C=C1C(=O)O[C@H]2C[C@H]1[C@@H](OC(C)=O)C/C(C)=C/CC/C(C)=C\CC[C@]2(C)O,13µM,2.9µM,2.6µM,.,16µM,-113
CCCCCCOc1ccc(/C=C/C(=O)Nc2sc3c(c2C(=O)OC)CCC3)cc1OC,/,4.1µM,7.3µM,.,/,/
C(=Nc1cnc2ccccc2c1)c1cccnc1,/,.,.,/,/,/
CCOc1cc(C2C(C#N)=C(N)Oc3cc(N)ccc32)ccc1O (stereo unspecified),.,?,?,.,.,.
CCc1n[nH]c2c1/C(=N\O)CC(c1ccccc1)C2 (stereo unspecified),.,23µM,?,.,.,.
CCCNc1ccc(-c2nc(-c3ccccn3)no2)cc1[N+](=O)[O-],/,.,.,.,/,/
CC(C)C(NS(=O)(=O)c1cccc2nsnc12)C(=O)Nc1nccs1 (stereo unspecified),.,.,.,.,.,.
Cc1ccc(C(=O)/C=C/Nc2cccc(O)c2)cc1,.,?,?,?,?,.
CCCN1C(=O)c2[nH]nc(-c3ccc(OC)cc3)c2C1c1ccccn1 (stereo unspecified),/,26µM,?,.,/,/
Cc1oc(-c2ccccc2NS(C)(=O)=O)nc1CN(C)Cc1ccc(Cl)cc1,/,21µM,.[9.04 µM],.,/,/
Cc1ccc2cccc(NC(=O)COc3ccc(C(C)(C)C)cc3)c2n1,/,/,/,.,/,/
Cc1cc(C(=O)N2CCCC(CO)(Cc3ccc(F)cc3F)C2)nn1C (stereo unspecified),.,?,?,.,.,.
O=C(O)CCC(=O)OCCCc1ccccc1,/,/,/,.,/,/
COc1ccc(CN2C(=O)c3ccccc3C2=O)cc1,.,.,.,.,.,.
CCc1ccc(CN(C)CC(=O)Nc2ccc(S(=O)(=O)N3CCOCC3)cc2)cc1,.[9.24 µM],?,?,.,.,.
CC[C@]12C(=O)N(C)C[C@H]([C@@H]3C(=O)N(C)C(=O)[C@@H]31)N2C(=O)c1ccccc1,.,.,.,.,.,.
SMILES,HT1080-NT tox,TDP1 cell noCPT,DT40 TDP1 CPT,12-LOX inh,HT1080 IDH1KD tx,IL1B secr inh
Cc1ccc(NC(=O)C2CCCN(c3nnc(C)c4c(C)n(-c5ccccc5)nc34)C2)cc1Cl (stereo unspecified),/,4.11µM,11.6µM,.,/,/
N#Cc1ccc(C23CC4(C2)[C@H](CN(Cc2ccc(C(F)(F)F)cc2)[C@@H]4c2ccccc2)C3c2ccc(C(F)(F)F)cc2)cc1 (stereo partly specified),.,21µM,?,.,.,.
Cc1cccc(CN2CCN([C@H]3CS(=O)(=O)N[C@@H]3COCc3ccccc3)CC2)c1,.,16µM,18µM,.,.,.
O=C1Cc2c(-c3ccc(F)cc3F)n[nH]c2CN1CC1CC1,/,/,/,.,/,/
Cc1ccc(C)c(N2CCN(S(=O)(=O)c3ccc(C4CCCCC4)cc3)CC2)c1,/,/,/,.,/,/
CCn1cc(C(=O)Nc2ncccc2O)c(=O)c2cc(F)c(N3CCN(C(=O)c4ccco4)CC3)cc21,.,8.2µM,13µM,.,.,.
CCCCC1OC23CCCCC2C(C#N)(C(=N)O3)C1(C#N)C#N (stereo unspecified),.,7.3µM,7.3µM,.,.,.
Cc1ccccc1NS(=O)(=O)c1ccc(C(=O)NCC(c2ccco2)N2CCCCC2)cc1 (stereo unspecified),.,23µM,?,.,.,.
O=C(NC(=S)Nc1ccc(Cc2ccncc2)cc1)c1ccc(F)cc1,.,16µM,?,?,.,.
O=C(c1ccncc1)N(Cc1ccccc1)Cc1nc2ccccc2c(=O)[nH]1,.,.,.,.,.,.
CCOc1ccc2nc(N(CCN(C)C)C(=O)c3ccc4c(c3)CCCC4)sc2c1,.,?,?,/,.,-65
Cc1c(CC(=O)N2CCCCC2)c(=O)oc2c(C)c3occ(C(C)(C)C)c3cc12,/,15µM,?,.,/,/
CC(=O)NC1[C@@H]2CC3C[C@H]1CC(O)(C3)C2 (stereo partly specified),/,/,/,.,/,/
COc1ccc(C(=O)Nc2nnc(-c3ccccc3)o2)cc1OC,.,23µM,?,.,.[9.24 µM],.
O=c1oc2ccccc2c(N2CCCCC2)c1[N+](=O)[O-],.,16.4µM,16.4µM,.,.,-50.3
Cc1ccc(NC2=C(C(=O)c3ccccc3)N(C)S(=O)(=O)c3ccccc32)cc1,.,26µM,29µM,.,.,.
Cc1cccc(NC(=O)Cn2nc3n(c2=O)CCCC3)c1C,/,/,/,.,/,/
Cc1ccc(NC(=O)Cn2nnc(C(=O)NCc3cccs3)c2N)cc1,?,.,.,.,?,.
CCCCn1nnnc1C(c1ccc(OC)cc1)N1CCN(C/C=C/c2ccccc2)CC1 (stereo unspecified),?,18µM,?,?,?,?
COCc1ncc2c(n1)CCCN(CC(=O)NCc1ccccc1OC)C2=O,/,/,/,.,/,/
CC(=O)c1cc(F)c(N2CCN(C(=O)c3ccc(Cl)c(Cl)c3)CC2)cc1C,/,/,/,.,/,/
CCOc1ccc(Nc2nc3ccccc3c3nnc(CC)n23)cc1,/,10µM,15µM,.,/,/
CC1(C)[C@H](Cc2cc(COc3ccccc3)on2)C[C@@H]1NC(=O)C1CCC1,/,/,/,.,/,/
CC(C)/C=C1\CC/C(=C\c2cccnc2)C1=O,.,21µM,?,.,.,.
